The target of assay [1] is PAS domain-containing serine/threonine-protein kinase (Homo sapiens) (UniProt Q96RG2). The conditions noted are these: at 1 µM.
For assay [2], the target named is Serine/threonine-protein kinase PAK 5 (Homo sapiens) (UniProt Q9P286). The conditions noted are these: at 1 µM.
For assay [3] the target is unchanged. The conditions noted are these: at 10 µM.
Assay [4] has as its target Serine/threonine-protein kinase PAK 6 (Homo sapiens) (UniProt Q9NQU5). The conditions noted are these: at 1 µM.
Assay [5] shares this target. The conditions noted are these: at 10 µM.
Assay [6] addresses PAS domain-containing serine/threonine-protein kinase (Homo sapiens) (UniProt Q96RG2). The conditions noted are these: at 10 µM.
Assay [7] has as its target Activated CDC42 kinase 1 (Homo sapiens) (UniProt Q07912). The conditions noted are these: at 1 µM.
Assay [8] has the same target. The conditions noted are these: at 10 µM.
Assay [9] concerns the target ALK tyrosine kinase receptor (Homo sapiens) (UniProt Q9UM73). The conditions noted are these: at 1 µM.
For assay [10] the target is unchanged. The conditions noted are these: at 10 µM.
In assay [11] the target is T1, Activin receptor type-1B (Homo sapiens) (UniProt P36896).
T1 sequence (whole entry): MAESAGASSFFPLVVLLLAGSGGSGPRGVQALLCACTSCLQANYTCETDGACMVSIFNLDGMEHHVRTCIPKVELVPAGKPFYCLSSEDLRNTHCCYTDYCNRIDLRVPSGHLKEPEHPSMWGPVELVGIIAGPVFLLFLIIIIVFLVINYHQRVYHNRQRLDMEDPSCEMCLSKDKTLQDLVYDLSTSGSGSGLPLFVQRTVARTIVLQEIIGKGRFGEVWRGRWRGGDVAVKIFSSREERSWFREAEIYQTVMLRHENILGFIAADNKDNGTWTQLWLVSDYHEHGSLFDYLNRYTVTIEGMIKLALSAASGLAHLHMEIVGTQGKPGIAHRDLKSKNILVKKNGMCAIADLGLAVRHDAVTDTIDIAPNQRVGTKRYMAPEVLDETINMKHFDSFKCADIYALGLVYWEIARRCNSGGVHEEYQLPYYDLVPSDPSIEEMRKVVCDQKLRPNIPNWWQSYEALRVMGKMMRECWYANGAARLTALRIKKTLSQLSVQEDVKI
The conditions noted are these: at 1 µM.

Assay [12] deals with T1, Activin receptor type-1B (Homo sapiens). The conditions noted are these: at 10 µM.
For assay [13], the target named is T2, AMP-activated protein kinase (AMPK) alpha-1/beta-1/gamma-1 (Homo sapiens) (UniProt P54619+Q9Y478+Q13131). The conditions noted are these: at 1 µM.
Assay [14] has as its target T2, AMP-activated protein kinase (AMPK) alpha-1/beta-1/gamma-1 (Homo sapiens). The conditions noted are these: at 10 µM.
Assay [15] addresses T3, AMP-activated protein kinase, AMPK (Homo sapiens) (UniProt P54646+O43741+P54619+Q9UGJ0+Q9Y478+Q13131+Q9UGI9). The conditions noted are these: at 1 µM.
Assay [16] addresses T3, AMP-activated protein kinase, AMPK (Homo sapiens). The conditions noted are these: at 10 µM.
For assay [17], the target named is T4, NUAK family SNF1-like kinase 1 (Homo sapiens) (UniProt O60285).
T4 sequence (whole entry): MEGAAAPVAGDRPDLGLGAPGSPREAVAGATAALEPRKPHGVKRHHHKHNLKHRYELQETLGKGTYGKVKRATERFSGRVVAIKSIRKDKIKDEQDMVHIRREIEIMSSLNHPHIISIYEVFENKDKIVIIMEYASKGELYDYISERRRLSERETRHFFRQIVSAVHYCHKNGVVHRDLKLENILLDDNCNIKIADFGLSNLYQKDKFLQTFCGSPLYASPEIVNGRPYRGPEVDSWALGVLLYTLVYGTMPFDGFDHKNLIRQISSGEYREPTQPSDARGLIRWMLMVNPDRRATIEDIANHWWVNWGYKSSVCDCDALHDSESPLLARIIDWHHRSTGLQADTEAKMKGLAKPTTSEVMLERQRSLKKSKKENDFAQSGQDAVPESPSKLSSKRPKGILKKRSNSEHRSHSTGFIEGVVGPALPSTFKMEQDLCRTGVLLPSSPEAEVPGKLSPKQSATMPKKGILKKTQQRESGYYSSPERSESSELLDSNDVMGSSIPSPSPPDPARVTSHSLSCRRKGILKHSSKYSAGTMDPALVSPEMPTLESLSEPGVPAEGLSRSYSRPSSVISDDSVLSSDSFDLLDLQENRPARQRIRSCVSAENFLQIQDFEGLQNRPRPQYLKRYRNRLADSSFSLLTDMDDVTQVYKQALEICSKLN
The conditions noted are these: at 1 µM.

Assay [18] concerns the target T4, NUAK family SNF1-like kinase 1 (Homo sapiens). The conditions noted are these: at 10 µM.
For assay [19], the target named is T5, Mitogen-activated protein kinase kinase kinase 5 (Homo sapiens) (UniProt Q99683).
T5 sequence (whole entry): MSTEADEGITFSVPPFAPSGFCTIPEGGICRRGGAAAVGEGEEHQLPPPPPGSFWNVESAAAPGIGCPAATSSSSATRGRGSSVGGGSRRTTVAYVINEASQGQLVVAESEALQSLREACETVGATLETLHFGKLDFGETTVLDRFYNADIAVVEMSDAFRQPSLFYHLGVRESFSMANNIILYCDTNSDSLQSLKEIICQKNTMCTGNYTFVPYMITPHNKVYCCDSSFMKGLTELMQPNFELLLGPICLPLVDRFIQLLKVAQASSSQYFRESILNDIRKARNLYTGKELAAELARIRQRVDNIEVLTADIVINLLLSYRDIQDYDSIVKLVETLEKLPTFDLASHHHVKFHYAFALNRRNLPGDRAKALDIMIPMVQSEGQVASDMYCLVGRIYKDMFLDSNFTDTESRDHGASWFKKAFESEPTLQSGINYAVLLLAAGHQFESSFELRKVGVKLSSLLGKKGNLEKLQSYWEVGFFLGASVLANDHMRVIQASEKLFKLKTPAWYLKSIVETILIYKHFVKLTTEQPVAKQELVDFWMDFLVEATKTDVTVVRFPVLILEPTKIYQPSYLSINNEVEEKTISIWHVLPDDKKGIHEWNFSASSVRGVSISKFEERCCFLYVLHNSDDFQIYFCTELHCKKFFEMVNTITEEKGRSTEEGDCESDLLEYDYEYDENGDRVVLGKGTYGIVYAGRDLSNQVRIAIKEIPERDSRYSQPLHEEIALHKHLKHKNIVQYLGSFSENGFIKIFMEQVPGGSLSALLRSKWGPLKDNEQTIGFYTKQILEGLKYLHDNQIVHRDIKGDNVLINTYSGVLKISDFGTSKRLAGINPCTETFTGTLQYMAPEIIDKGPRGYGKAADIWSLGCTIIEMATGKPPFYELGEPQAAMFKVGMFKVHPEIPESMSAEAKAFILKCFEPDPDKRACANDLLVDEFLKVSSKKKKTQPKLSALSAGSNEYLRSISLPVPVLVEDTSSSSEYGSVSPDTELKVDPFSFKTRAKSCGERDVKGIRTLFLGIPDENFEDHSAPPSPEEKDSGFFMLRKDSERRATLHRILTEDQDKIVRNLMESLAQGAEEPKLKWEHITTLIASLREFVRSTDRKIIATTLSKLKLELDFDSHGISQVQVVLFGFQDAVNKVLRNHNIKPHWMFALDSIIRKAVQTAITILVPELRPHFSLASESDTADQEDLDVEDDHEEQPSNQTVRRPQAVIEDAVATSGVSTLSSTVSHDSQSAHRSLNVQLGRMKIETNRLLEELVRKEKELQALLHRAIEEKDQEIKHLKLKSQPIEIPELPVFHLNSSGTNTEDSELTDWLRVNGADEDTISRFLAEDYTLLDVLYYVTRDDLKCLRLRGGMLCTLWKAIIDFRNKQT
The conditions noted are these: at 1 µM.

For assay [20], the target named is Platelet-derived growth factor receptor alpha (Homo sapiens) (UniProt P16234). The conditions noted are these: at 1 µM.

Sequence of Activated CDC42 kinase 1 (Homo sapiens) (Q07912 whole entry, looked up): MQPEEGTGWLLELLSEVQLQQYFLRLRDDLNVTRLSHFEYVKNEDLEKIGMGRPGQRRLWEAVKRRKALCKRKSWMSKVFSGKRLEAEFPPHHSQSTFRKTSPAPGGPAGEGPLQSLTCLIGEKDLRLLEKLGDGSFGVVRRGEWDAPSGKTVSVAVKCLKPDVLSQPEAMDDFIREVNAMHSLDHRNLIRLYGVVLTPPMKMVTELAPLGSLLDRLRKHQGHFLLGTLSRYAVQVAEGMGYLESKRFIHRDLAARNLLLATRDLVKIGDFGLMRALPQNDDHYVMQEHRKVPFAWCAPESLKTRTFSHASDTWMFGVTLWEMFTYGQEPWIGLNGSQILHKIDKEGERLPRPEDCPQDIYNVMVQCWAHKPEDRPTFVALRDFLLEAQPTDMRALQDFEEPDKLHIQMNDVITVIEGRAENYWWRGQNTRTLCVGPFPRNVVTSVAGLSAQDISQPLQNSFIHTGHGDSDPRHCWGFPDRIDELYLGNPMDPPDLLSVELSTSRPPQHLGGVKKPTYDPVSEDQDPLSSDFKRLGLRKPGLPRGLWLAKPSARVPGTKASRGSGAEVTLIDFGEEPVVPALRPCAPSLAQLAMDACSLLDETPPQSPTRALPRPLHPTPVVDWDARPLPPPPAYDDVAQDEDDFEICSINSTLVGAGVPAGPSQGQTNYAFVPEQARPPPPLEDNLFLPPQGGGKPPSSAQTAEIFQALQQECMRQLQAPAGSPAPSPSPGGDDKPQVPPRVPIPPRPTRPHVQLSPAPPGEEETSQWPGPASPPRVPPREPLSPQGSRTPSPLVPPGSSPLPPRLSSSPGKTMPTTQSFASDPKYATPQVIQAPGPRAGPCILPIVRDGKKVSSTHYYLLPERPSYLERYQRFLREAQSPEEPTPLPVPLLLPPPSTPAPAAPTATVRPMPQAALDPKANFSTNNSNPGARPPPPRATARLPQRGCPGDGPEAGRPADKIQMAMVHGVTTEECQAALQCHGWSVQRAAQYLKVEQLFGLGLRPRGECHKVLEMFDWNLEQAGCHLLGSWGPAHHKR
Sequence of PAS domain-containing serine/threonine-protein kinase (Homo sapiens) (Q96RG2 whole entry, the tested form may be a part): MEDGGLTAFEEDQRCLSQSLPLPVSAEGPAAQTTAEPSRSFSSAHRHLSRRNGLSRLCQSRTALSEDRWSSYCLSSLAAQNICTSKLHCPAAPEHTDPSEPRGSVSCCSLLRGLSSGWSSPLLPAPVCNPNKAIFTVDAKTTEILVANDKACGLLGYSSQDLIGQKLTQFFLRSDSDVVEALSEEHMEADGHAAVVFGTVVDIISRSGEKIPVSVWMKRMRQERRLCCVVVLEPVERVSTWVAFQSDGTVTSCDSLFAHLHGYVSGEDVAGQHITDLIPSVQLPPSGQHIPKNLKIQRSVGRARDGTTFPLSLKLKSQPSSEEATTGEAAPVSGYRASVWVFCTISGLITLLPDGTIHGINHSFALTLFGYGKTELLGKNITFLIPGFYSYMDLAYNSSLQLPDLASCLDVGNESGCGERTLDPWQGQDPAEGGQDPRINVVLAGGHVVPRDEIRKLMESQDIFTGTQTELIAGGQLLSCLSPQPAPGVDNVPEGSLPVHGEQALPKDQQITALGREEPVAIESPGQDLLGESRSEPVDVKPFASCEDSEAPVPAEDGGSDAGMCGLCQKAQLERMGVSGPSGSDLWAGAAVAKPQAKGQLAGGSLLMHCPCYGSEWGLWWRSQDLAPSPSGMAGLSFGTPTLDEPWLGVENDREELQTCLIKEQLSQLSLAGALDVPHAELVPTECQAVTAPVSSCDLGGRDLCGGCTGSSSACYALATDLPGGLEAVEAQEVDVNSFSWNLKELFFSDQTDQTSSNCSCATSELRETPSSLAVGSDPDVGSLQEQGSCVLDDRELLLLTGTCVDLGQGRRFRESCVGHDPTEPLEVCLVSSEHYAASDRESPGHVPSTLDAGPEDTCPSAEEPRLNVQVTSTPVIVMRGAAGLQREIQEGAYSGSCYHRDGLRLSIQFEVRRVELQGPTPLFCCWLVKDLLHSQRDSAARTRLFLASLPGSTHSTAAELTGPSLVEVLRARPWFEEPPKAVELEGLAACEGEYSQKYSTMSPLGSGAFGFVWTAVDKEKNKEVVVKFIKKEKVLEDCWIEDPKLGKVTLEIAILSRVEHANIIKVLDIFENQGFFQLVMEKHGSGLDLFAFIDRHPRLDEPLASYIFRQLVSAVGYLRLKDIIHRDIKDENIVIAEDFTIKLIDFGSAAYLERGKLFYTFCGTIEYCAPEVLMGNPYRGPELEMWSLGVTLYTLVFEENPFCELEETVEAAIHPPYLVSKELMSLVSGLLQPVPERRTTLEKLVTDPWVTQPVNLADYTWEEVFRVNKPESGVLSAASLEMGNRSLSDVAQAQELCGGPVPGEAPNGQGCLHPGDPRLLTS
Sequence of Serine/threonine-protein kinase PAK 5 (Homo sapiens) (Q9P286 whole entry, looked up): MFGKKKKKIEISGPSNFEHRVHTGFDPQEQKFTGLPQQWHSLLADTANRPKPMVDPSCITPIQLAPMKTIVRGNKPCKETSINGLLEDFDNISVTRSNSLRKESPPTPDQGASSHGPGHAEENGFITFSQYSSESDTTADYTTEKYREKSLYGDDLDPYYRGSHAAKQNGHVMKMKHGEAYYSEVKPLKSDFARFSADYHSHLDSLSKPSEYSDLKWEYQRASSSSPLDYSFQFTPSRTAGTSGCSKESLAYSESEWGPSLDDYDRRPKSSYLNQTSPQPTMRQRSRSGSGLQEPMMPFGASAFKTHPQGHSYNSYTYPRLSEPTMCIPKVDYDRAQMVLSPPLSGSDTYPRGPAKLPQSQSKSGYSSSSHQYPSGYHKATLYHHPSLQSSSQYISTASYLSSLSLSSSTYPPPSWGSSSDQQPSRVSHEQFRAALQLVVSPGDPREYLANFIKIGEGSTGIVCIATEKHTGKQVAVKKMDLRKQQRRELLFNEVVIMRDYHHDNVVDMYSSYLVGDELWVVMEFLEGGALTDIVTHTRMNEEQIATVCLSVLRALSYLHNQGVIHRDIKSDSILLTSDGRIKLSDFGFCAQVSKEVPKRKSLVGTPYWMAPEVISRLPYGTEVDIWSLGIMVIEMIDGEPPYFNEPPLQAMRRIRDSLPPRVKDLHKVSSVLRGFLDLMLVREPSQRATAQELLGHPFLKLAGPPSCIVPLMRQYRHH
Sequence of ALK tyrosine kinase receptor (Homo sapiens) (Q9UM73 19-1620 limits assumed): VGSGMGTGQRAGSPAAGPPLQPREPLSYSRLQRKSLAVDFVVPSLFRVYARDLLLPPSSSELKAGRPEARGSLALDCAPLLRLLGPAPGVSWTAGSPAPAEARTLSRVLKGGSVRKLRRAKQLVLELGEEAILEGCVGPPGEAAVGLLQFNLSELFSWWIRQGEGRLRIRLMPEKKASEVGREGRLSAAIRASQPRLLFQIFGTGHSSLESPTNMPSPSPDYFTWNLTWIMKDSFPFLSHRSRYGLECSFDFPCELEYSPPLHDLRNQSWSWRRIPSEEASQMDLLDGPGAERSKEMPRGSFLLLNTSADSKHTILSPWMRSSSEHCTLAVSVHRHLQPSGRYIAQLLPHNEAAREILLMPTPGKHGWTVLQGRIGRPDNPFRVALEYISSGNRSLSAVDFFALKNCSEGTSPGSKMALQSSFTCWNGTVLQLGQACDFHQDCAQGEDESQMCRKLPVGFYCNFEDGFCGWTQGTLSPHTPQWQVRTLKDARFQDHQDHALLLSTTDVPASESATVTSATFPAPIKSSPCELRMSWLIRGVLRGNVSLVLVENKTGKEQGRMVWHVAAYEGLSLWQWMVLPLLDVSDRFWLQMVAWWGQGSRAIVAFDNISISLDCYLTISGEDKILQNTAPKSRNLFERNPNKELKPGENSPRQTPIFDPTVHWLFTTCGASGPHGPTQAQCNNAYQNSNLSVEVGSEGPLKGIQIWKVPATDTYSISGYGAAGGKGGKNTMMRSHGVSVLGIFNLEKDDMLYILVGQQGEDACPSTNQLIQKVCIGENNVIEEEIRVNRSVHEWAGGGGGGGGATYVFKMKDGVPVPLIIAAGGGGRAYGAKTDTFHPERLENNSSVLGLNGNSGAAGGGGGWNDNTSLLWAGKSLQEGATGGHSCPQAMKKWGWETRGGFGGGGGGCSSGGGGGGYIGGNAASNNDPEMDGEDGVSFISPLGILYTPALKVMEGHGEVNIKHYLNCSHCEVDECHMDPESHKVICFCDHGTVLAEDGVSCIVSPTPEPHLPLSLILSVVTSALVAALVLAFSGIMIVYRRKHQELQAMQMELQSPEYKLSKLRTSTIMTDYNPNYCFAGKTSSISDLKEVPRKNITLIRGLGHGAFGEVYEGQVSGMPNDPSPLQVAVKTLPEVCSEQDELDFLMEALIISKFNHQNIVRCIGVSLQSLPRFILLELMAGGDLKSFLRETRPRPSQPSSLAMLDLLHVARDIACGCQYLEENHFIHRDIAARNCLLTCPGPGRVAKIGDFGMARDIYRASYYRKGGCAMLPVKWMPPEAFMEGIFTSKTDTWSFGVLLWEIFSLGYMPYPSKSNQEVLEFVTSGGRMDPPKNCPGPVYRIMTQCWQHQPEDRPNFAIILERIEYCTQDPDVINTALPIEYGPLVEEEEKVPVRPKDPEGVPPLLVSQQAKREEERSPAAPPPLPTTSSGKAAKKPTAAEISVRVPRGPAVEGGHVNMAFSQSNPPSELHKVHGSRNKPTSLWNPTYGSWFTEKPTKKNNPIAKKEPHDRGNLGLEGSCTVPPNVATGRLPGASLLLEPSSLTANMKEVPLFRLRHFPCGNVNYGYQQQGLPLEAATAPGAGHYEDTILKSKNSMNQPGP

For the compound `Cc1ccc(S(=O)(=O)/C=C/C#N)cc1`, the residual activity in assay [1] was determined as 82%.

As for `O=c1cc(N2CCNCC2)oc2c(-c3ccccc3)cccc12`, the residual activity in [1] was found to be 148%.

Take `O=C1NC(=O)C(c2c[nH]c3ccccc23)=C1c1c[nH]c2ccccc12`: the residual activity in assay [1] was 81%.

Take `O=c1[nH]c2ccccc2n1C1CCN(Cc2ccc(-c3nc4cc5[nH]cnc5cc4nc3-c3ccccc3)cc2)CC1`: the residual activity was 84% in assay [2]; 67% in assay [3]; 121% in [4]; 68% in [5]; 86% in assay [1]; 42% in assay [6]. For the same compound, the residual activity in [7] is 98%; in assay [8], 77%; in [9], 90%; in assay [10] it was 63%; in assay [11], 117%; in assay [12] it was 101%. For the same compound, the residual activity in [13] came to 108%; in [14], 94%; in assay [15] it was 107%; in assay [16], 79%; in assay [17], 113%; in [18], 80%. Further, the residual activity in [19] came to 99%; in assay [20], 127%.

Consider `O=C(O)c1ccc2c3c1cccc3c(=O)n1c3ccccc3nc21`, for which the residual activity in assay [1] amounted to 111%.

Regarding `COc1cc(OC)c(/C=C2\C(=O)Nc3ccccc32)c(OC)c1`, the residual activity in [2] was found to be 96%; in [3], 93%; in assay [5], 93%; in [1], 92%; in assay [7] it was 71%; in assay [8], 56%. For the same compound, the residual activity stood at 89% in [9]; 75% in [10]; 104% in assay [13]; 82% in assay [14]; 95% in [16]; 102% in [17]. For the same compound, the residual activity in [18] is 84%; in assay [19], 91%; in [20], 82%.

As to `c1ccc(-c2n[nH]c3c2oc2ccccc23)cc1`, the residual activity in assay [1] is 130%.

With `O=C1Nc2ccc3ncsc3c2/C1=C/c1c[nH]cn1`, the residual activity in [2] worked out at 70%; in assay [3], 34%; in assay [4], 83%; in [5], 36%; in assay [1], 46%; in [6], 2%. For the same compound, the residual activity amounted to 64% in [7]; 17% in assay [8]; 72% in [9]; 57% in assay [10]; 85% in [11]; 13% in [12]. For the same compound, the residual activity in [13] stood at 10%; in [14], 2%; in assay [15], 3%; in [16], 3%; in [17], 6%; in [18], 5%. Further, the residual activity was determined as 26% in [19] and 68% in [20].

Take `CCc1nc(-c2ccc(OC)cc2)[nH]c1-c1ccncc1`: the residual activity came to 111% in assay [2]; 105% in assay [3]; 128% in [1]; 69% in [8]; 101% in [13]; 114% in assay [20].

With `Cc1ccc(NC2=CC(=O)c3sc(C)nc3C2=O)cc1`, the residual activity in assay [1] was determined as 81%.

Take `COc1cc2ncc(-c3ccccc3)nc2cc1OC`: in assay [1], the residual activity was 90%.
